# In the supplement of paper PMC6555819:
# System: LXRb homodimer (NR concentration 270 nM)
# Experiment: PBM binding z-score (relative to random genomic background probes); higher = stronger binding; sequences stand for … in GC…GCGATTGACAGCGTAGAATGAAGG
# Summary of the method: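 Antibodies against each partner of ligand-free nuclear receptor dimers (one per run) detected binding on custom Agilent 4×180K protein-binding microarrays after 1 h incubation. The double-stranded probes had 34-nt variable regions carrying direct-repeat seeds, single-nucleotide variants, half-site ablations and random human genomic background sequences. Binding z-scores, from regression-normalized fluorescence, use the random background probes as reference.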
row,Sequence,PBM binding z-score
1,CCTACTGGGCCATTCAGAGGTCAGTGATCATATG,-0.442
2,CCTCGGAGGACAACAGGAGGTTAGAGCTGCCAGA,-0.957
3,TGAATCAGGTTAAAGATCAGGGAACGTGGCGTCG,-0.0822
4,CGTCCATGGTCAGCAGGTCAGTGAAAGCGACGTG,-0.987
5,GCGACTGGGGCCAAGCAGGTTACCATAAGGTTGG,-1.37
6,CTGGAAAGGTCGGTTGAGGTGAGTATACGGATAA,-0.219
7,TCATATAGGTAAAGGTCAAAGTCGAACGATATGA,2.62
8,ACAGACAGGTGATGGAGGTAACTCAGGCTATCAT,-0.598
9,TTACCAAGGTGAGCTGAGGACGTTGATCCAACTC,-1.14
10,TCTAGTTGGTCAAAGGTCACACACTCGAAATGCG,1.76
11,ACTAGCAGGCCAAGGGTAACTCAAGATTAGTCCG,-0.553
12,CGTCCCAGGTCAAAGGTCAGTGAAGAGATGACGG,0.888
13,GCGACTAGGGCAAAGCAGGTTACCATAAGGTTGG,-1.03
14,ATCTCTAGGCAACCAAGTTCAGTGAATGCCGAAC,0.281
15,GCATATAGGAAATACAAGGTGAAAGTCCGATTGT,-0.434
16,ATCTCTAGGTAACCAAGTTCAGTTAATGCCGAAC,0.875
17,GCGACTGGGGCAAAGCAGGGTACCATAAGGTTGG,-1.01
18,CTACCAAGGTGAACAAGGTTGTTGATTACTATTC,-0.417
19,CCTGCTAGGTCAATTGTCAGCTAAAGCAGCTCGC,0.259
20,GCTCGGAGGACAAGGTCATAGCTTTGTCCGTAGA,-0.053

row,Sequence,PBM binding z-score
1,ACTCGGAGGAAAAAGGTCAGAGCTACGCCAGTGA,-0.26
2,TCTCGGAGGACACGAAGGTCAGAGCGTTCCAGAG,-1.15
3,GGAACGATGGCAAAGTTGATAGCATCTGTCGACG,-0.97
4,CCTATTAGTTGACCATAAGGGCAACCAAAGCTCG,0.552
5,TCATATAGGTAAATGCTAGCTGAAAGTCCGATCT,-0.112
6,GCTAGCAGGCCATTTGGGTCACTCATTGACGGGC,-0.903
7,GGAACGGGGGCAAAGTTGATAGCATCTGTCGACG,6.22
8,TTACCAAGGTGAGCTGAGGTCGTTGGTCCAACTC,-1.02
9,CCTTGGAGGACAGAAGGTCAGAGCTGTCCGCTTT,-0.609
10,CGATCTAGGTCAGAACAGGACAGTGAAGGATGAT,-0.143
11,TAGCCTAGGTCATGCGCGCCAGTATAGTGTCGGC,0.289
12,GCTGCTAGGTCAGCTTGGTCAGCTAACGGGTACG,0.0113
13,ACTATTAGTTTAGACGAGGGCAACCGATAGGTTG,0.368
14,TCTTGTAGATCAGCAGGAGGTTAAGAAAGATCGA,-0.736
15,GCTAGCAGGCCATTGGGGTCACTCAATGACGGGC,-0.749
16,ACAGACAGGTGAAGAAGGTAACTCAGGCTATCAT,-0.276
17,TCTTGTAGATCACAGGTTAAGAAAGCCGAAGCCT,-0.0792
18,CCTAGTTGGTCAAGGTCACACACGCTATAGGTAC,1.23
19,TAGCCTAGGTCATTCAGGGTCCAGTATAGAAAGC,0.48
20,CAAACTAGGTCAGGAGGTCAAAGTCCGCTTCCCG,1.11
